Some test systems named below: RPMI-8226 leukemia; OVCAR-8 ovarian; OVCAR-5 ovarian; OVCAR-4 ovarian; SK-OV-3 ovarian; IGROV1 ovarian; OVCAR-3 ovarian; HS 578T breast; NCI/ADR-RES ovarian; BT-549 breast; MDA-MB-435 melanoma; SW-620 colon; MCF7 breast; HCT-116 colon; HCC-2998 colon; KM12 colon; T-47D breast.
Holding throughout (assay): NCI-60 one-dose screen, 48 h (100 = growth as untreated, 0 = no growth, -100 = all killed)
Conditions in all cases: 10 µM unless noted

About 83,000 compounds went through this panel and 20% of them were active in at least one assay; those are over-represented in the sample as a whole.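 Results are percent growth after 48 hours of single-concentration exposure. 100 means growth as in untreated cells, lower positive values show inhibition; negative values down to -100 show cell death.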 Unmarked numbers belong to inactive results. The source made the active and inactive calls. Rule for the calls: active = growth percent below 10; inactive = the rest.

For `Cc1cc2c(cc1C)NC1=C(N2)OC(c2c3ccccc3cc3ccccc23)C1=O` (configuration not stated), the growth in the test with RPMI-8226 leukemia was 30.6%; in the test on OVCAR-8 ovarian, -27.4% (active); with OVCAR-5 ovarian it was 13.9%; with OVCAR-4 ovarian, 75.5%; in the test on SK-OV-3 ovarian, 52%; in the test on IGROV1 ovarian, 17.4%. Also, the growth with OVCAR-3 ovarian is 23.3%; in the test with HS 578T breast, 32.5%; with NCI/ADR-RES ovarian it was -41.7% (active); in the test with BT-549 breast, 0.106% (active); in the test on MDA-MB-435 melanoma it was -7.13% (active); in the test with SW-620 colon, 19.3%. The growth with MCF7 breast was 5.73% (active); in the test with HCT-116 colon, -5.82% (active); with HCC-2998 colon, 7.57% (active); in the test with KM12 colon, 9.94% (active).
Consider `COc1ccc(-c2cc(-c3cccnc3)nc3sc4c(=O)n(-c5ccc(C)cc5)nnc4c23)cc1OC`, for which the growth was 105% in the test on OVCAR-8 ovarian; 90% with OVCAR-5 ovarian; 109% with OVCAR-4 ovarian; 95% with SK-OV-3 ovarian; 99.6% in the test with IGROV1 ovarian; 107% in the test with OVCAR-3 ovarian. Further, the growth with HS 578T breast was 93.9%; with NCI/ADR-RES ovarian it was 102%; in the test on T-47D breast it was 99.3%; in the test with BT-549 breast it was 103%; in the test with MDA-MB-435 melanoma it was 99.3%; in the test on SW-620 colon, 94.4%. For the same compound, the growth in the test on HCT-116 colon is 95%; in the test on HCC-2998 colon it was 109%; with KM12 colon, 103%.
Take `N=c1c2ccccc2nc2n1CCCCC2`: the growth is 105% in the test on RPMI-8226 leukemia; 114% in the test with OVCAR-8 ovarian; 96.1% in the test with OVCAR-5 ovarian; 112% in the test on SK-OV-3 ovarian; 106% in the test with IGROV1 ovarian; 116% with OVCAR-3 ovarian. In addition, the growth was 95.4% in the test on HS 578T breast; 105% in the test with NCI/ADR-RES ovarian; 111% in the test on T-47D breast; 117% with BT-549 breast; 103% in the test with MDA-MB-435 melanoma; 110% in the test with SW-620 colon. Besides, the growth in the test on HCT-116 colon was 109%; in the test with HCC-2998 colon, 106%; in the test on KM12 colon it was 112%.
As to `Oc1ccc(Nc2nccc(-c3ccc4ccccc4c3)n2)cc1`, the growth in the test with RPMI-8226 leukemia was 18.3%; with OVCAR-8 ovarian, 31.6%; in the test on OVCAR-5 ovarian, 66.9%; with OVCAR-4 ovarian, 65.5%; with IGROV1 ovarian, 36.3%; with OVCAR-3 ovarian, 34.3%. For the same compound, the growth was 42.8% in the test with HS 578T breast; 48.7% with T-47D breast; 48.2% with BT-549 breast; 8.01% (active) in the test with MDA-MB-435 melanoma; 31.8% with SW-620 colon; 20.2% in the test with MCF7 breast. Further, the growth with HCT-116 colon is 23.2%; in the test with HCC-2998 colon, 60.4%; with KM12 colon, 27.4%.
With `O=C(CCN1CCOCC1)Nc1ccc(Cn2nnc3c2C(=O)c2nnn(Cc4ccc(NC(=O)CCN5CCOCC5)cc4)c2C3=O)cc1`, the growth in the test with OVCAR-8 ovarian is 45.6%; in the test on OVCAR-5 ovarian, 110%; in the test on OVCAR-4 ovarian, -81.4% (active); in the test with SK-OV-3 ovarian, 95.4%; in the test on IGROV1 ovarian it was -19.8% (active); in the test with OVCAR-3 ovarian, -1.65% (active). In addition, the growth is 44.9% in the test with HS 578T breast; 109% in the test on NCI/ADR-RES ovarian; -3.09% (active) in the test with T-47D breast; 29.6% with BT-549 breast; -76.2% (active) in the test on MDA-MB-435 melanoma; 30.7% in the test with SW-620 colon. For the same compound, the growth was -56.3% (active) in the test on MCF7 breast, -15.6% (active) in the test with HCT-116 colon, -7.48% (active) in the test on HCC-2998 colon and 43% with KM12 colon.
As to `Nc1nc(-c2ccc(F)cc2)cc(-c2cnn(-c3ccccc3)n2)n1`, the growth in the test with RPMI-8226 leukemia was 105%; in the test on OVCAR-8 ovarian, 100%; in the test on OVCAR-5 ovarian, 110%; with SK-OV-3 ovarian, 102%; in the test with IGROV1 ovarian it was 83.8%; in the test with OVCAR-3 ovarian, 105%. Besides, the growth in the test with HS 578T breast is 106%; in the test with NCI/ADR-RES ovarian, 106%; in the test with T-47D breast, 87.1%; in the test with BT-549 breast it was 119%; in the test with SW-620 colon it was 99.3%; in the test on MCF7 breast it was 79.9%. Further, the results for the growth in the test with HCT-116 colon, in the test on HCC-2998 colon and with KM12 colon were 106%, 111% and 100%, respectively.
As to `CC(=O)/C(=C/c1cccc(Cl)c1)C(=O)c1ccccc1`, the growth in the test on RPMI-8226 leukemia was 16.8%; with OVCAR-8 ovarian, 85.2%; in the test with OVCAR-5 ovarian, 94.1%; in the test with SK-OV-3 ovarian it was 96.3%; in the test with IGROV1 ovarian it was 83%; in the test with OVCAR-3 ovarian, 96.1%. Further, the growth with HS 578T breast was 94.7%; with NCI/ADR-RES ovarian, 75.8%; in the test with T-47D breast, 63.6%; with MDA-MB-435 melanoma, 72.7%; in the test with SW-620 colon, 71.3%; in the test with MCF7 breast, 34%. Further, the growth in the test on HCT-116 colon was 41.7%; in the test with HCC-2998 colon, 99.9%; with KM12 colon it was 54.8%.
Turning to `CC(C)c1c(C(=O)Nc2ccccc2)c(-c2ccccc2)c(-c2ccc(F)cc2)n1CC[C@@H]1CC=CC(=O)O1`, the growth in the test with RPMI-8226 leukemia is -25.9% (active); in the test with OVCAR-8 ovarian, -19.9% (active); with OVCAR-5 ovarian, 57.1%; with OVCAR-4 ovarian it was 19.8%; in the test with SK-OV-3 ovarian it was 31.6%; in the test with IGROV1 ovarian, -27.5% (active). The growth was -73.3% (active) in the test on OVCAR-3 ovarian; 18.1% in the test with HS 578T breast; 17.1% with T-47D breast; -30.6% (active) in the test on BT-549 breast; 2.54% (active) in the test on MDA-MB-435 melanoma; -45.1% (active) in the test with SW-620 colon. Besides, the growth is -62.5% (active) in the test on HCT-116 colon and -60.7% (active) in the test with KM12 colon.
In the case of `CCOC(=O)C(CC)n1c(=O)c2cc(OC)c(OC)cc2c2cnc3[nH]ccc3c21` (configuration not stated), the growth in the test on RPMI-8226 leukemia was 70.1%; with OVCAR-8 ovarian, 80%; with OVCAR-5 ovarian, 63.8%; with SK-OV-3 ovarian, 58.5%; with IGROV1 ovarian it was 19.7%; with OVCAR-3 ovarian, 76.3%. In addition, the growth in the test with HS 578T breast is 41.7%; in the test with NCI/ADR-RES ovarian, 73.3%; in the test on T-47D breast, 26.1%; in the test on BT-549 breast, 47.6%; in the test with MDA-MB-435 melanoma, 88.2%; in the test with SW-620 colon, 79.9%. Besides, the growth with MCF7 breast was 50.1%; in the test with HCT-116 colon, 67.9%; with HCC-2998 colon, 83.4%; in the test on KM12 colon, 26%.
Turning to `CCCCCCCCCCCCS(=O)CC(C)O` (configuration not stated), the growth in the test with RPMI-8226 leukemia is 98.6%; in the test on OVCAR-8 ovarian, 103%; in the test on OVCAR-5 ovarian, 103%; with SK-OV-3 ovarian it was 102%; in the test on IGROV1 ovarian, 120%; with OVCAR-3 ovarian, 120%. Besides, the growth was 101% in the test with HS 578T breast; 117% with NCI/ADR-RES ovarian; 98.2% in the test on T-47D breast; 96.3% with MDA-MB-435 melanoma; 106% in the test with SW-620 colon; 93.2% in the test with MCF7 breast. For the same compound, the growth in the test with HCT-116 colon is 109%; with HCC-2998 colon it was 111%; in the test with KM12 colon, 116%.

For the origin of these results see PubChem BioAssay (NCI).
